Screening results (PubChem BioAssay)
An excerpt weighted towards active compounds, which were near 4.2% of everything screened.
PfHsp90 yeast 2: growth inhibition of PfHsp90-expressing yeast, primary screen, antimalarial PfHsp90 inhibitor project, S. cerevisiae, BacTiter-Glo luminescence, single point, set 2; BacTiter-Glo ATP, 48 h; yeast lacking PDR1 and PDR3 efflux regulators; inhibition, % at 9.4 µM; actives 0.32% (n = 310,000); AID 504621, 2011;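 active = every replicate shows inhibition above about 80%, whatever the replicate mean, limit read from the data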
tim23-1 inh: growth inhibitors of tim23-1 mutant yeast, primary screen, luminescence, uHTS. inhibition, % at 20 µM. actives 1.3% (n = 330,000). S. cerevisiae tim23-1 growth, BacTiter-Glo luminescence, 24 h;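 active = growth inhibition of the mutant yeast at or above 50%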;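 note: temperature-sensitive mutant grown at 25 °C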
NALP1 yeast inh: NALP1 inflammasome inhibitors in reconstituted yeast, colorimetric, S. cerevisiae, triplicate retest; S. cerevisiae NALP1/ASC/caspase-1 growth, X-gal OD620, 72 h; actives 0.61% (n = 280,000); AID 2071, 2009; inhibition, % at 10 µM; in the data active = inhibition mostly above about 24%, no sharp cut-off; inactive = mostly below about 32%
NALP3 yeast inh: NALP3 inflammasome inhibitors in reconstituted yeast, primary screen, luminescence, uHTS | AID 2825, 2010 | inhibition, % at 10 µM | Yeast reconstituted NLRP3/ASC/caspase-1, beta-gal luminescence, 24 h | actives 0.39% (n = 330,000);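 active = inhibition of 50% or more; inactive = inhibition below 50%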
TIM10 inh: growth inhibitors of isogenic TIM10 control yeast, primary screen, counter-screen for tim10-1 yeast inhibitor project, luminescence, uHTS. actives 1.4% (n = 330,000). S. cerevisiae TIM10 strain growth, BacTiter-Glo luminescence, 24 h. inhibition, % at 10 µM;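 active = inhibition of 40% or more at the single tested concentration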;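 note: wild-type TIM10 isogenic control strain grown at permissive 25 °C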
tim10-1 inh: growth inhibitors of tim10-1 mutant yeast, primary screen, luminescence, uHTS. S. cerevisiae tim10-1 ts strain growth, BacTiter-Glo, 24 h. inhibition, % at 20 µM. actives 2.2% (n = 330,000). AID 463190, 2010;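 active = inhibition of at least 40%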;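 note: mutant grown at 25 °C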
tim10 confirm: growth inhibitors of wild-type TIM10 yeast, confirmation, counter-screen for tim10-1 synthetic lethality project, single concentration, luminescence, S. cerevisiae; shares compounds with TIM10 inh; S. cerevisiae tim10 strain growth, BacTiter-Glo luminescence, 24 h; inhibition, % at 10 µM; actives 63% (n = 4,600); AID 463215, 2010;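 active = inhibition of yeast growth at or above a set limit in either of two replicates at 10 µM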; note: this counterscreen used the strain with wild-type TIM10
Each line names hits and unclear results; the compound was inactive in the other large screens (follow-up assays come after a bar, where shown).

COc1ccc(N2C(=O)CC(Sc3nc(C)cc(C)c3C#N)C2=O)cc1 (stereo not given)	TIM10 inh 42 | tim10 confirm 28
COc1ccccc1Nc1c([N+](=O)[O-])cc(C)cc1[N+](=O)[O-]	none
O=C(NC1CCCC1)C(c1ccc(F)cc1)N(Cc1ccc(Cl)cc1)C(=O)CCl (stereo not given)	TIM10 inh 42 | tim10 confirm 43
COc1ccc(-n2sc3c(c2=S)-c2cc(OC)ccc2NC3(C)C)cc1	none
CC(C)COc1cc(=O)[nH]c(SCC(C)C)n1	TIM10 inh 45 | tim10 confirm 39
COc1cc(Br)cc(C=Nc2cccc(C(F)(F)F)c2)c1O	none (no result: tim23-1 inh, NALP3 yeast inh, TIM10 inh, tim10-1 inh)
COc1cccc(-c2c(NC(=O)c3ccco3)oc3ccccc3c2=O)c1	none
O=C(N/N=C/c1ccccn1)c1cc(-c2ccc(Cl)cc2)nc2ccccc12	PfHsp90 yeast 2 98.7, TIM10 inh 47.4 | tim10 confirm 49.7
CNc1nc(NN)nc(Nc2ccccc2)n1	TIM10 inh 96 | tim10 confirm inactive
COc1ccc2[nH]c3c(c2c1)CCNC3C1CC=C(C)CC1 (stereo not given)	none
CCC(c1nnc(SCc2nc3ccccc3s2)n1Cc1ccccc1)N(C)C (stereo not given)	TIM10 inh 40.9 | tim10 confirm inactive
C/C(=N\NC(=O)CNc1cccc2ccccc12)c1ccccc1	TIM10 inh 42 | tim10 confirm inactive
COc1ccc(C2C(C#N)=C3NC(=O)c4c(sc5c4CCCCC5)N3C3=C2C(=O)CC(C)(C)C3)cc1 (stereo not given)	TIM10 inh 43 (no result: PfHsp90 yeast 2) | tim10 confirm inactive
COc1ccc(C2C(C#N)=C(N)N(c3sc4c(c3C#N)CCCC4)C3=C2C(=O)CC(C)(C)C3)cc1 (stereo not given)	none (no result: PfHsp90 yeast 2)
Cc1[nH]c2c([N+](=O)[O-])cccc2c1C	none
COc1cccc(N(CC(=O)NC2CCCCC2)C(=O)CCC(=O)Nc2nccs2)c1	none
COc1cc(/C=C/C(=O)c2ccc(F)cc2)cc(OC)c1OC	TIM10 inh 41.9 | tim10 confirm 42.0
O=C(Nc1cccc(NC(=O)c2cccs2)c1)c1ccc([N+](=O)[O-])o1	TIM10 inh 56 (no result: NALP1 yeast inh) | tim10 confirm 62
Cc1[nH]c2ccccc2c1CCNC(=O)c1ccc2c(c1[N+](=O)[O-])C(=O)c1ccccc1C2=O	TIM10 inh 45 | tim10 confirm inactive
O=C(COc1ccc(Cl)cc1Cl)NNC(=S)Nc1ccc(F)cc1	TIM10 inh 45.1 | tim10 confirm 37.7
COc1cccc(CSc2nc(N)cc(N)n2)c1	none
CCn1c2ccccc2c2cc(CNCc3ccc(OC)cc3OC)ccc21	NALP1 yeast inh 23.2, TIM10 inh 48.6 | tim10 confirm inactive
CCCC(=O)N1CCN(c2ccc(NC(=O)C(C)(C)C)cc2Cl)CC1	none
COc1ccc2[nH]c3c(c2c1)CCNC3c1ccc([N+](=O)[O-])o1 (stereo not given)	TIM10 inh 40.7 | tim10 confirm 54.5
Cc1ccccc1C(N)c1ccncc1 (stereo not given)	TIM10 inh 81.2 | tim10 confirm inactive
C[C@@]12CCC=C[C@H]1[C@H](c1ccc(C(F)(F)F)cc1)N(Cc1ccccc1)C2=O	none (no result: PfHsp90 yeast 2)
CC1(C(=O)OCC(=O)Nc2ccc3ccccc3c2)CC1(Cl)Cl (stereo not given)	TIM10 inh 48 | tim10 confirm 32
COc1ccc2cc3cc(C(=O)NCCCN4CCc5ccccc5C4)sc3nc2c1	TIM10 inh 62.8 | tim10 confirm 54.3
CSc1ccc(C(=O)C2CCCN(C(=O)c3ccc4c(c3)no[n+]4[O-])C2)cc1 (stereo not given)	TIM10 inh 45.9 | tim10 confirm 35.2
CCCCn1c(N)c(N(Cc2ccccc2OC)C(=O)c2cc(=O)[nH]c3ccccc23)c(=O)[nH]c1=O	none (no result: PfHsp90 yeast 2, NALP1 yeast inh)
O=C(CSc1ccc(-c2ccc(Br)cc2)nn1)NC1CCCC1	none
C#CCOCCOCCOCCNc1nc(N2CCN(C(=O)[C@H](CC(N)=O)n3cc([C@@H](N)C(C)C)nn3)CC2)nc(N2CCN(C(=O)[C@H](CC(N)=O)n3cc([C@@H](N)C(C)C)nn3)CC2)n1	none (no result: NALP1 yeast inh)
Nc1nc2nc(-c3ccccc3)cc(C(F)(F)F)c2s1	TIM10 inh 47.2 | tim10 confirm 39.5
COc1ccc(C(=O)N/N=C(\N)c2cc3ccccc3oc2=O)cc1	none
Cc1c(O)ccc2c3c(c(=O)oc12)CCCC3	TIM10 inh 41.1 | tim10 confirm 31.4
O=C(Cn1cnc2ccccc21)Nc1cccc(S(=O)(=O)N2CCCC2)c1	none (no result: NALP1 yeast inh)
Cc1ccc(N=Cc2cc(Cc3ccccc3Cl)cc([N+](=O)[O-])c2O)c(O)c1	PfHsp90 yeast 2 110.6, TIM10 inh 52.4 | tim10 confirm 34.2
COCCSc1nnc(NC(=O)c2ccco2)s1	TIM10 inh 67 (no result: PfHsp90 yeast 2) | tim10 confirm inactive
CCN(CC)CCC(O)(c1ccc2c(c1)OCO2)c1cc(OC)c(OC)c(OC)c1 (stereo not given)	none (no result: tim23-1 inh, NALP1 yeast inh, NALP3 yeast inh, TIM10 inh, tim10-1 inh)
CCc1cccc(CC)c1NC(=S)NC(C)c1ccccc1 (stereo not given)	TIM10 inh 53 | tim10 confirm 39
Cc1ccc(C)c(Oc2coc3cc(OC(=O)c4cccs4)ccc3c2=O)c1	TIM10 inh 40.0 (no result: NALP1 yeast inh) | tim10 confirm inactive
Cc1ccc(C(=O)N2CCCCC2C(=O)O)cc1S(=O)(=O)N1CCCCC1 (stereo not given)	none (no result: PfHsp90 yeast 2, NALP1 yeast inh)
COCCC1CCCCN1C(=O)c1ccc2nc(Cc3ccccc3F)oc2c1 (stereo not given)	none
O=C1C2C3C=CC(C3)C2C(=O)N1CCCCCCN1C(=O)C2C3C=CC(C3)C2C1=O (stereo not given)	none (no result: PfHsp90 yeast 2)
CCOC(=O)c1cc(-c2ccccc2C)nn1CC1CC(c2cccnc2)=NO1 (stereo not given)	none (no result: NALP1 yeast inh)
O=C(CCNS(=O)(=O)/C=C/c1ccccc1)NCCc1c[nH]c2ccccc12	none
CCN1/C(=C\C=C(C(C)=O)C(C)=O)Sc2ccccc21	none
COc1ccccc1N1C(=O)C=C(Sc2nc(C)cc(C)n2)C1=O	TIM10 inh 41.7 (no result: PfHsp90 yeast 2) | tim10 confirm 44.8
O=c1[nH]c(NNC(=S)NC2CCCCC2)nc2c1C1(CCCC1)Cc1ccccc1-2	TIM10 inh 40.6 (no result: NALP1 yeast inh) | tim10 confirm 32.5
CC(C)CC(=O)NC(=S)Nc1cccc(NC(=O)c2ccccc2)c1	TIM10 inh 47 | tim10 confirm 33
COc1cc(/C=N/NC(=O)COc2ccccc2C)ccc1OC(=O)c1cccs1	TIM10 inh 43 | tim10 confirm 41
CCCC(=O)NC(=S)Nc1cccc(NC(=O)c2ccccc2)c1	none
